Measurements as given in PubChem BioAssay AID485346 (Sanford-Burnham Center for Chemical Genomics, 2010).
The campaign covered roughly 330,000 compounds. About 10,000 (3%) were called active. This excerpt belongs to a sample that is enriched for actives. Values without a mark were called inactive.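 How the source made its calls: active means inhibition of at least 50% at 8 µM in the primary screen; inactive means the rest.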

target: Protein Mdm4 (Homo sapiens) + E3 ubiquitin-protein ligase Mdm2 (Homo sapiens) (UniProt O15151+Q00987); experiment: disruptors of Mdm2/MdmX RING complex – cell-based, luminescence, split luciferase, SaOS-2, uHTS, primary screen (AID 485346); conditions: SaOS-2 split-luciferase Mdm2/MdmX complementation, at 8 µM, stronger effect = higher value
Sequence (O15151 whole entry, looked up): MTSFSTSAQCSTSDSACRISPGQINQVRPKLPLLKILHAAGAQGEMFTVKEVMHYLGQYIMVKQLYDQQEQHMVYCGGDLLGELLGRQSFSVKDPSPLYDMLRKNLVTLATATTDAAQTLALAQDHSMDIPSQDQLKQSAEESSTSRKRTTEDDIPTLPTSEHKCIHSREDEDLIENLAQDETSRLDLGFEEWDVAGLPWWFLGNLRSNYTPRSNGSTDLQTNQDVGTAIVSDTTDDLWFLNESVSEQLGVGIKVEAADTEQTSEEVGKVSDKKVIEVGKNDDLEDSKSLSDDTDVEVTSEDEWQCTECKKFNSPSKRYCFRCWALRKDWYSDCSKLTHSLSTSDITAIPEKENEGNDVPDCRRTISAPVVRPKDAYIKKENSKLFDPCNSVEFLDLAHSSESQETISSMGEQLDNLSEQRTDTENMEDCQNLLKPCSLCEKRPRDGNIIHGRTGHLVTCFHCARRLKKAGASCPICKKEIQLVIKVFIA
Sequence (Q00987 whole entry, looked up): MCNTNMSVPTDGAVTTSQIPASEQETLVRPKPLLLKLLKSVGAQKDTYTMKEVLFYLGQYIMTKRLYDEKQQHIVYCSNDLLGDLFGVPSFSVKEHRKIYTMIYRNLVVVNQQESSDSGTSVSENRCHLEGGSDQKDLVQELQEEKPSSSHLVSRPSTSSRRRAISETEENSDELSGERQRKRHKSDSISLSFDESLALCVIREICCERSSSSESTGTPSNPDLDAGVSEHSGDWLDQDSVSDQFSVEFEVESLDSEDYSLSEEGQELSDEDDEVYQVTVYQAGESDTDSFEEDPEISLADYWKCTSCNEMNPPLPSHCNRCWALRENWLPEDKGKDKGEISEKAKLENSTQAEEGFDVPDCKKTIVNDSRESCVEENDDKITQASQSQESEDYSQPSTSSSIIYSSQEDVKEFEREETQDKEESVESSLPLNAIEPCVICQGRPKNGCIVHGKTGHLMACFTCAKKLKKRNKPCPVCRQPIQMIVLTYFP

First: CO[C@@H]1[C@@H](OC(N)=O)[C@@H](O)C(Oc2ccc3c(O)c(NC(=O)c4ccc(O)c(CC=C(C)C)c4)c(=O)oc3c2C)OC1(C)C (some centres not stated)
Second: COc1cccc(CNC(=O)c2nnn(CC(=O)Nc3cc(C)ccc3C)c2N)c1
The inhibition of the first is higher: 20.1% for the first, 5.26% for the second.

First: COc1ccc(C2CC(c3cccs3)=NN2c2ccccc2)cc1 (configuration not stated)
Second: O=C(c1ccccc1)N1N=C(c2ccccc2O)CC1c1ccc(Br)cc1 (configuration not stated)
The inhibition of the first is lower: -32.2% for the first, 12% for the second.

Compared with `CCSc1nc(O)c(C(c2cccc(OC)c2)c2c(O)nc(SCC)[nH]c2=O)c(=O)[nH]1`, `COc1ccc(CNC(=O)c2nnn(CC(=O)Nc3cc(C)cc(C)c3)c2N)cc1` is higher in inhibition: -27.3% for the first, 48.3% for the second.

Compared with `Cc1ccc(Nc2nnc(SC(C)C(=O)NC3CC3)s2)cc1` (configuration not stated), `Cc1ccc(NNC(=O)C2CCC2)cc1C` is lower in inhibition: 22.3% for the first, -2.12% for the second.

First: Cc1cc(=O)n2nc(N3CCC(C(=O)Nc4c(F)c(F)c(F)c(F)c4F)CC3)sc2n1
Second: O=C(NNC(=O)c1cc(-c2ccccc2Cl)nc2ccccc12)c1csc(N2CCOCC2)n1
The inhibition of the first is higher: 8.91% for the first, -34.1% for the second.

Compared with `N#Cc1ccc(Oc2cc(C(F)(F)F)nc(-c3ccccn3)n2)cc1`, `COc1cnc(-c2ccccn2)nc1Oc1ccc(C(C)(C)C)cc1` is higher in inhibition: 11.2% for the first, 37.6% for the second.

First: c1ccc2c(NCC3CCCO3)nc(-c3ccncc3)nc2c1 (configuration not stated)
Second: Cc1ccc(C(=O)Nc2nnc(-c3ccncc3)s2)o1
The inhibition of the first is lower: -16.8% for the first, -5.65% for the second.

Going from `c1ccc(-c2nccc(-c3ccc(-n4cnc5ccccc54)cc3)n2)nc1` to `COc1ccc(C(=O)Nc2nc(-c3ccc(OC)cc3)c(-c3ccc([N+](=O)[O-])cc3)s2)cc1`, the inhibition falls from 28.4% to 13.4%.

First: CCn1nc(C)c(CN2CCN(Cc3ccc(OC)c(C)c3C)C(CCO)C2)c1C (configuration not stated)
Second: Cc1nn(C)c(Cl)c1CN1CCC(n2nccc2NC(=O)C2CCCC2)CC1
The inhibition of the first is lower: 10.8% for the first, 12.6% for the second.

First: O=C(OCCN1CCOCC1)C1(c2ccccc2)CCCCC1
Second: O=C(Cn1ccc2cc(S(=O)(=O)N3CCCC3)ccc21)NCc1ccccc1
The inhibition of the first is lower: -8.86% for the first, 12.6% for the second.

First: Cc1ncn2cc(-c3ccc(Cl)cc3Cl)[nH]c(=O)c12
Second: Cc1ccc2[nH]c3c(=O)n(CC(=O)NCCc4ccc(Cl)cc4)ncc3c2c1
The inhibition of the first is higher: 7.48% for the first, -13.8% for the second.

Going from `O=C(Nc1nnc(-c2ccc(F)cc2)s1)c1c(F)cccc1Cl` to `CCOc1cccc(C(=O)Nc2nnc(-c3cccs3)s2)c1`, the inhibition falls from 7.4% to -36.4%.

Going from `COc1ccccc1N(C)S(=O)(=O)c1ccc(Cl)c(C(=O)N2CCC(C(N)=O)CC2)c1` to `Nc1ccc(C(=O)N2CCN(S(=O)(=O)c3ccc(Cl)cc3)CC2)cc1[N+](=O)[O-]`, the inhibition rises from -6.16% to 18.3%.

Going from `COc1ccc(C2CC(=O)Oc3ccc(C(C)(C)C)cc32)cc1` (configuration not stated) to `COc1ccc([C@@H]2[C@@H]3C(=O)N(C(C)(C)C)C(=O)[C@@H]3[C@]3(Cc4ccccc4)C(=O)N(c4cccc(Br)c4)C(=O)N23)cc1`, the inhibition rises from 21.6% to 37.8%.

Compared with `COCc1cc(=O)[nH]c(SC)n1`, `Cc1cc(C)c(C#N)c(SCC(=O)N(CC(C)C)C2CCS(=O)(=O)C2)n1` (configuration not stated) is higher in inhibition: 5.54% for the first, 18% for the second.

First: C=CCn1c(C23CC4CC(CC(C4)C2)C3)n[nH]c1=S
Second: O=c1cc(C(F)(F)F)[nH]c(=O)n1C1CCCCC1
The inhibition of the first is higher: 9.22% for the first, -23.2% for the second.

Compared with `COC(=O)Cn1cc(/C=C/[N+](=O)[O-])c2ccccc21`, `O=C(NC1(C(F)(F)F)NC(=O)N(Cc2cccnc2)C1=O)c1ccccc1Cl` (configuration not stated) is lower in inhibition: 23.4% for the first, 1.79% for the second.

First: CN(C)Cc1c(C(=O)N/N=C/c2ccccc2OCc2ccc(F)cc2)nnn1-c1nonc1N
Second: CC1CCN(C(=O)c2ccc(CSc3ccc(Cl)cc3)cc2)CC1
The inhibition of the first is higher: 14.6% for the first, -14.2% for the second.

With `Oc1ccccc1C1=NN(c2ccccc2)C(c2ccccc2)C1` (configuration not stated) the inhibition was 58.3% (active).
With `COc1cccc(CNC(=O)c2nnn(CC(=O)Nc3cc(Cl)ccc3C)c2N)c1` the inhibition was 77.9% (active).
For `CC(C)(C)Nc1nc(-c2ccccn2)nc2ccccc12`, the inhibition was 87.5% (active).
In the case of `Cc1ccc(Oc2nc(-c3ccccn3)nc3ccccc23)cc1`, the inhibition is reported as 60.4% (active).
With `CC(C)=CC(=O)Nc1nnc(-c2ccc(F)cc2)s1` the inhibition was 80% (active).
In the case of `c1ccc2c(c1)C(=NC1CCCCC1)NC2=NC1CCCCC1`, the inhibition is reported as 94.3% (active).
With `Cc1ccc(Nc2cc(=O)n(C3CCCCC3)c(=O)[nH]2)cc1C` the inhibition was 54.2% (active).
With `O=[N+]([O-])/C=C/c1ccc2c(ccn2Cc2ccccc2)c1` the inhibition was 95.5% (active).
For `Oc1ccc(N=Nc2nccs2)c(O)c1`, the inhibition was 53.8% (active).
For `CC1CCN(C(=O)c2ccc(S(=O)(=O)Cc3cc(F)ccc3F)c([N+](=O)[O-])c2)CC1`, the inhibition was 68.4% (active).
With `N#Cc1ccc(C(=O)Nc2nc(-c3cccs3)c(C(=O)C(F)(F)F)s2)cc1` the inhibition was 83.2% (active).
